The source of these data is PubChem BioAssay (NCATS).

The nature of assay [1]: Cell Viability - BJ (AID 421; calls by dose curve;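 further: potency means the concentration at half of the fitted maximal effect; cells exposed to compound for 40 hours at 37 °C before readout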). The settings on record: BJ fibroblast viability, qHTS. The method, boiled down: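 Quantitative HTS: ATP depletion in BJ cells after 40 hr compound exposure in complete culture medium, detected with CellTiter-Glo; AC50 from standard Hill fits.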
In general terms: In qHTS, concentration-response curves come from the screen itself.

The nature of assay [2]: Cell Viability - SK-N-SH (AID 435; calls by dose curve;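 further: potency means the concentration at half of the fitted maximal effect; compound exposure lasted 40 h at 37 °C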). The note with it: SK-N-SH neuroblastoma cell viability qHTS. The method, boiled down:
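SK-N-SH human neuroblastoma cells (1500/well) were exposed to compounds in complete medium for 40 h at 37 °C, and intracellular ATP was then measured by CellTiter-Glo luminescence. AC50 was taken from Hill fits, normalized to DMSO and 100 uM tamoxifen.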

Assay [3] in a line: MultiTox-Fluor Cytotoxicity Assay - LYMP1-001 - Live Cells (AID 947).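 Further: 0% = DMSO only and full inhibition = tetraoctylammonium bromide control.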 The note with it: LYMP1-001 lymphoblastoid cells, live-cell protease fluorescence viability; series mostly up to 92.2 µM.
A short description of assay [4]: MultiTox-Fluor Cytotoxicity Assay - LYMP1-002 - Live Cells (AID 955).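 Further: cells exposed to compound for 16 hours; on the % scale 0 is the no-effect control and ±100 the full control effect.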 The note with it: LYMP1-002 lymphoblastoid live-cell protease fluorescence viability; series mostly up to 46.1 µM. Summed up: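 Cells were seeded at 2500 per well and incubated 5 hr. Compounds were then added for 16 hr at 37 C, followed by MultiTox-Fluor reagent for 60 min at room temperature and fluorescence reading of viable-cell protease signal.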

A short description of assay [5]: Cell Viability - LYMP2-019 (AID 973).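 Further: 0% = DMSO alone and full effect = 92 µM tetraoctylammonium bromide; nearly all actives have a fitted effect of over 55% in size.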 The note with it: LYMP2-019 lymphoblastoid cell line viability; series mostly up to 92.2 µM. Summed up:
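Cytotoxicity is scored as a concentration-dependent drop in cellular ATP after cells (2500/well) receive compound for 24 hr at 37 C. Tetraoctylammonium bromide serves as positive control.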

Assay [6] is described as follows: Cell Viability - LYMP2-023 (AID 975).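 Further: cellular ATP measured by luciferase luminescence as viability proxy; plate controls were DMSO only for no effect and 92 µM tetraoctylammonium bromide control for full effect; nearly all actives have a fitted effect of over 55% in size.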 The note with it: LYMP2-023 lymphoblastoid cell viability; series mostly up to 92.2 µM. Summed up:
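Steps: seed 2500 human lymphoblastoid cells per well, incubate 5 hr at 37 C, add compound for 24 hr at 37 C, add CellTiter-Glo, hold 30 min at room temperature, read luminescence. AC50 derived by Hill modelling.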

Assay [7] can be described thus: Cell Viability - LYMP2-025 (AID 976).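 Further: plate controls were DMSO only for no effect and tetraoctylammonium bromide control for full effect.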 The note with it: LYMP2-025 lymphoblastoid cell viability; series mostly up to 92.2 µM. Summed up:
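Acute cytotoxicity is scored as a concentration-dependent fall in intracellular ATP, measured by luciferase luminescence, in human lymphoblastoid LYMP2-025 cells exposed to compound for 24 hours at 37 C. AC50 values come from standard Hill fits.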

Assay [8] is described as follows: Cell Viability - LYMP2-007 (AID 979).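 Further: cells exposed to compound for 24 h before reading; 0% = DMSO only and the negative end = 92 µM tetraoctylammonium bromide; nearly all actives have a fitted effect of over 60% in size.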 The settings on record: LYMP2-007 lymphoblastoid cell viability; series mostly up to 92.2 µM. The method, boiled down: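 Cells are seeded at 2500 per well and rested 5 hr. Compounds are then added over a concentration series for 24 hr at 37 C. CellTiter-Glo is added for 30 min at room temperature before luminescence reading.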

The nature of assay [9]: Cell Viability - LYMP2-022 (AID 987).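 Further: 0% = DMSO alone and full effect = tetraoctylammonium bromide at 92 µM; nearly all actives have a fitted effect of over 55% in size.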 The note with it: LYMP2-022 lymphoblastoid cell viability; series mostly up to 92.2 µM. Summed up:
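Cells were seeded at 2500 per well, rested 5 hr at 37 C, and treated with titrated compounds for 24 hr at 37 C. Cellular ATP was then quantified by luciferase luminescence, and AC50 values were derived from Hill-modelled concentration-response curves.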

For assay [10], the target named is Glucocorticoid receptor (Homo sapiens) (UniProt P04150). Briefly: qHTS assay for small molecule agonists of glucocorticoid receptor signaling (AID 588532; active means well fitted curve in the direction sought with a large enough effect in the signal ratio, with a control signal flat; the % refers to the signal ratio;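 further: 100% = dexamethasone at 0.1 µM and 0% = DMSO only wells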). The settings on record: HeLa MMTV-bla, beta-lactamase ratio, agonist, 18 h; stronger effect = higher value; percent of dexamethasone control, DMSO zero. Summed up:
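Quantitative HTS using CellSensor MMTV-bla HeLa cells in charcoal/dextran-treated serum; compounds tested up to 92 uM. After 18 h at 37 C, CCF4 dye reported reporter induction.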

The nature of assay [11]: qHTS assay for small molecule antagonists of peroxisome proliferator-activated receptor delta signaling (AID 588535).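 Further: cells co-treated with a PPAR-delta agonist as stimulator during compound exposure.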 The note with it: HEK293T PPARd-UAS-bla, beta-lactamase FRET ratio, 18 h; 460 nm channel. Summed up:
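Titrations were run on PPAR-delta-UAS-bla HEK293T cells in charcoal/dextran-stripped serum, incubated 18 h at 37 C. CCF4 fluorescence (460/530 nm) after 2 h RT; Hill equation yields IC50 and maximal response.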

Assay [12] deals with Thyroid hormone receptor beta (Homo sapiens) (UniProt P10828). Briefly: qHTS assay for small molecule antagonists of thyroid hormone receptor beta signaling (AID 588547; active means well fitted inhibition curve with a large enough effect in the signal ratio, with a control signal flat, not every such curve was filed as active; the % refers to the signal ratio;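 further: cells stimulated with 0.4 nM T3 agonist during compound exposure; on the % scale 0 is the no-effect control and ±100 the full control effect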). The settings on record: TR-UAS-bla HEK293, beta-lactamase ratio, antagonist mode, 18 h. Summed up:
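Inhibition of T3-driven (0.4nM final) beta-lactamase reporter activity was measured over 0.59 nM to 92 uM compound after 18 h at 37 C. The cells were GripTite HEK293 TR-UAS-bla in charcoal/dextran-stripped serum, with CCF4 ratio read-out and IC50 from Hill fits.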

A short description of assay [13]: Cell Viability - LYMP2-001 (AID 921).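 Further: 0% = DMSO only and full inhibition = tetraoctylammonium bromide control wells; nearly all actives have a fitted effect of over 70% in size.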 The settings on record: LYMP2-001 lymphoblastoid cell viability; series mostly up to 92.2 µM. The method, boiled down: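 Human lymphoblastoid cells (Coriell), 2500 per well, were preincubated 5 hr at 37 C, then exposed to compounds in complete medium for 24 hr at 37 C. Cellular ATP was read by CellTiter-Glo luminescence; AC50 from Hill fits of concentration-response data.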

In assay [14] the target is Bile acid receptor (Homo sapiens) (UniProt Q96RI1). Briefly: qHTS assay for small molecule antagonists of farnesoid X receptor signaling (AID 588526; calls by dose curve; further: on the % scale 0 is the no-effect control and ±100 the full control effect). The note with it: HEK293T FXR-UAS-bla, beta-lactamase ratio, antagonist mode; series mostly up to 76.7 µM. The method, boiled down: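 Beta-lactamase reporter antagonist mode: HEK293T FXR-UAS-bla cells, titrated compound, CDCA stimulation, 16 h 37 C, CCF4 dye 2 h RT. Data normalized to CDCA 50 uM and DMSO; Hill-fit IC50.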

The target in assay [15] is Glucocorticoid receptor (Homo sapiens) (UniProt P04150). Briefly: qHTS assay for small molecule antagonists of glucocorticoid receptor signaling (AID 588533; active means well fitted inhibition curve with a large enough effect in the signal ratio, with a control signal flat, not every such curve was filed as active; the % refers to the signal ratio;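 further: cells stimulated with 2 nM dexamethasone as agonist; on the % scale 0 is the no-effect control and ±100 the full control effect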). The note with it: HeLa MMTV-bla, GRE beta-lactamase ratio, antagonist mode, 18 h; series mostly up to 76.8 µM. Summed up: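 Antagonist-mode qHTS: compound titrations added to GRE-bla HeLa cells, then dexamethasone 2 nM final; 18 h, 37 C. CCF4 FRET fluorescence normalized to dexamethasone and DMSO; IC50 from Hill fit.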

The target in assay [16] is Voltage-gated inwardly rectifying potassium channel KCNH2 (Homo sapiens) (UniProt Q12809). Briefly: qHTS Assay for Small Molecule Inhibitors of the Human hERG Channel Activity (AID 588834).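 Further: top concentration of the series differs between compounds; on the % scale 0 is the no-effect control and ±100 the full control effect; lower thallium flux fluorescence means stronger hERG block; nearly all actives have a fitted effect of over 50% in size.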 The settings on record: U2OS BacMam hERG, FluxOR thallium flux fluorescence; series mostly up to 92.2 µM. Summed up:
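In hERG-transduced U2OS cells, dye-loaded for 1 hr at room temperature in dark, test compounds incubated 10 min at 37 °C before thallium stimulation. AC50 values derived by Hill modelling of concentration-response.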

Assay [17] addresses Mitogen-activated protein kinase 10 (Mus musculus) (UniProt Q61831). Briefly: JNK3 AlphaScreen Assay (AID 530; active means well fitted curve in either direction with a large enough effect, not every such curve was filed as active). The settings on record: JNK3 lysate, c-Jun phosphorylation; series mostly up to 11.4 µM. Summed up: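 qHTS titrations with 15 min compound pre-incubation before adding ATP (10 uM final). Read-out: AlphaScreen of Ser73-phosphorylated biotin-GST-cJun using HepG2 lysate JNK3 activated by IL-1β and TNFα.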
(In general: Alpha assays give light when donor and acceptor beads are brought close together.)

Assay [18] addresses Peroxisome proliferator-activated receptor gamma (Homo sapiens) (UniProt P37231). Briefly: qHTS assay for small molecule antagonists of peroxisome proliferator-activated receptor gamma signaling (AID 588537; active means well fitted inhibition curve with a large enough effect in the signal ratio, with a control signal flat, not every such curve was filed as active; the % refers to the signal ratio;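 further: reporter cells co-stimulated with 50 nM rosiglitazone agonist during compound treatment; % of control where 0% means no effect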). The note with it: HEK293 PPARg-UAS-bla, beta-lactamase ratio, antagonist mode; series mostly up to 76.8 µM. Summed up:
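Antagonist-mode β-lactamase reporter screen run as a titration series. HEK293 PPARγ-UAS-bla cells are stimulated with rosiglitazone (50 nM final) for 16 h, then CCF4 is read at 460/530 nm. Data are scaled between DMSO and rosiglitazone and fitted to the Hill equation.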

Assay [19] in a line: Cell Viability - LYMP1-003 - Assay at 40 hr (AID 964). Further: on the % scale 0 is the no-effect control and ±100 the full control effect; nearly all actives have a fitted effect of over 60% in size. The note with it: LYMP1-003 lymphoblastoid viability; series mostly up to 92.2 µM. The method, boiled down: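 Luminescent ATP signal (CellTiter-Glo) served as the viability read-out after 40 hr compound treatment of human lymphoblastoid LYMP1-003 cells at 37 C. Decreases in ATP were fitted with the Hill equation to give AC50.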

Assay [20] in a line: Cell Viability - LYMP2-018 (AID 985).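 Further: compound exposure lasted 24 hr at 37 °C; plate controls were DMSO only for no effect and tetraoctylammonium bromide at 92 µM for full effect; nearly all actives have a fitted effect of over 50% in size.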 The settings on record: LYMP2-018 lymphoblastoid cells, viability (qHTS); series mostly up to 92.2 µM. The method, boiled down:
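Seed 2500 lymphoblastoid cells per well, incubate 5 hr at 37 C, add compound and incubate 24 hr at 37 C, add CellTiter-Glo, wait 30 min at room temperature, then read luminescence.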

SMILES strings stand for the structures. Results filed as inconclusive are left out. Activity calls are given as the source filed them. Unless noted, the call rests on the fitted dose curve; in most records, active means well fitted curve in the direction sought with a large enough effect; inconclusive means small, poorly fitted or top-dose-only effect, or another doubt; inactive means no such curve, though single readings can be large; an effect the other way counts as inactive or inconclusive.

Chain of Peroxisome proliferator-activated receptor gamma (Homo sapiens) (P37231 whole entry, looked up): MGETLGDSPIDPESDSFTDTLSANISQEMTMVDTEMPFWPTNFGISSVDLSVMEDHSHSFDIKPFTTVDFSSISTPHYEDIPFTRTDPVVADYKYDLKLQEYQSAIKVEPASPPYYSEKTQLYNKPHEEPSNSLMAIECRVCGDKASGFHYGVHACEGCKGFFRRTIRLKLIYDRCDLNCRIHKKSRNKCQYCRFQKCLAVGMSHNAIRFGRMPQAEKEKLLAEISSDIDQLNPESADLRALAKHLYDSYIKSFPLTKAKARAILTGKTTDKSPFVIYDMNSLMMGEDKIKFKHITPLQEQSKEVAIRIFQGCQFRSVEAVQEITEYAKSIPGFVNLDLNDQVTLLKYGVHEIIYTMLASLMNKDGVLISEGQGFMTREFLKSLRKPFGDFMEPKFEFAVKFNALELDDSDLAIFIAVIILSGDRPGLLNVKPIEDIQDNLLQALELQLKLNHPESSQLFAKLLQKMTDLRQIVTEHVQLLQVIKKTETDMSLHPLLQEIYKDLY
Chain of Glucocorticoid receptor (Homo sapiens) (P04150 whole entry, looked up): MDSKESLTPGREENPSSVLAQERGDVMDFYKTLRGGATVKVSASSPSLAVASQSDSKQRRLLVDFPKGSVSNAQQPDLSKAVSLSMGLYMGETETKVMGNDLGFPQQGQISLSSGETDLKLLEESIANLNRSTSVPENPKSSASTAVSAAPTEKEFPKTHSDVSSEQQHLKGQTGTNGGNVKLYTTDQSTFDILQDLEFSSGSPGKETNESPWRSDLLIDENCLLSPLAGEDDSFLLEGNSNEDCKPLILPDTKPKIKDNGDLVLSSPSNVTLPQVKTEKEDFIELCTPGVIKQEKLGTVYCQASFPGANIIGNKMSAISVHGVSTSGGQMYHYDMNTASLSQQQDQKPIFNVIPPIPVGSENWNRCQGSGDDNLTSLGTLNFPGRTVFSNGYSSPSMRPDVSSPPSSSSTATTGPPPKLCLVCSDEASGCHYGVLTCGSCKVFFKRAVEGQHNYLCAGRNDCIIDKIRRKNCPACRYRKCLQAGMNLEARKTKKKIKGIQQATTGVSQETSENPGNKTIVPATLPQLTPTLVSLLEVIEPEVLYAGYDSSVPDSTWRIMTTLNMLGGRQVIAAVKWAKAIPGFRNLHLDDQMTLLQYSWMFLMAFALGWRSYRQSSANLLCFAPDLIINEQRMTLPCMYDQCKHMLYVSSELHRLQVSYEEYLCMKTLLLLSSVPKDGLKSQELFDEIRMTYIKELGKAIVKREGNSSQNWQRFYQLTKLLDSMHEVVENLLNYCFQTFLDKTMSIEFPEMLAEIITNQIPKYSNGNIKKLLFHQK
Chain of Thyroid hormone receptor beta (Homo sapiens) (P10828 whole entry, looked up): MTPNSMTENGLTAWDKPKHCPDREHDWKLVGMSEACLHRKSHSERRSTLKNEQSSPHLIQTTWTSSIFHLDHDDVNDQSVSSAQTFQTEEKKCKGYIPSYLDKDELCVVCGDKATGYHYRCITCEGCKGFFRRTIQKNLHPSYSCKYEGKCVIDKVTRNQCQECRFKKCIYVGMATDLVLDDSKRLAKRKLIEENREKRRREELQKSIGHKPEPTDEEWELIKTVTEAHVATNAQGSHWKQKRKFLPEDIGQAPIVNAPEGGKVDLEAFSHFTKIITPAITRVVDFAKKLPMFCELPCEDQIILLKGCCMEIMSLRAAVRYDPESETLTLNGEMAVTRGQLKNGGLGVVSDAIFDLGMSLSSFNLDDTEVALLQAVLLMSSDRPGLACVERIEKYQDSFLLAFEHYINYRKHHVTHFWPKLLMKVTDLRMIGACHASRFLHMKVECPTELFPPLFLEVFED
Chain of Voltage-gated inwardly rectifying potassium channel KCNH2 (Homo sapiens) (Q12809 whole entry, looked up): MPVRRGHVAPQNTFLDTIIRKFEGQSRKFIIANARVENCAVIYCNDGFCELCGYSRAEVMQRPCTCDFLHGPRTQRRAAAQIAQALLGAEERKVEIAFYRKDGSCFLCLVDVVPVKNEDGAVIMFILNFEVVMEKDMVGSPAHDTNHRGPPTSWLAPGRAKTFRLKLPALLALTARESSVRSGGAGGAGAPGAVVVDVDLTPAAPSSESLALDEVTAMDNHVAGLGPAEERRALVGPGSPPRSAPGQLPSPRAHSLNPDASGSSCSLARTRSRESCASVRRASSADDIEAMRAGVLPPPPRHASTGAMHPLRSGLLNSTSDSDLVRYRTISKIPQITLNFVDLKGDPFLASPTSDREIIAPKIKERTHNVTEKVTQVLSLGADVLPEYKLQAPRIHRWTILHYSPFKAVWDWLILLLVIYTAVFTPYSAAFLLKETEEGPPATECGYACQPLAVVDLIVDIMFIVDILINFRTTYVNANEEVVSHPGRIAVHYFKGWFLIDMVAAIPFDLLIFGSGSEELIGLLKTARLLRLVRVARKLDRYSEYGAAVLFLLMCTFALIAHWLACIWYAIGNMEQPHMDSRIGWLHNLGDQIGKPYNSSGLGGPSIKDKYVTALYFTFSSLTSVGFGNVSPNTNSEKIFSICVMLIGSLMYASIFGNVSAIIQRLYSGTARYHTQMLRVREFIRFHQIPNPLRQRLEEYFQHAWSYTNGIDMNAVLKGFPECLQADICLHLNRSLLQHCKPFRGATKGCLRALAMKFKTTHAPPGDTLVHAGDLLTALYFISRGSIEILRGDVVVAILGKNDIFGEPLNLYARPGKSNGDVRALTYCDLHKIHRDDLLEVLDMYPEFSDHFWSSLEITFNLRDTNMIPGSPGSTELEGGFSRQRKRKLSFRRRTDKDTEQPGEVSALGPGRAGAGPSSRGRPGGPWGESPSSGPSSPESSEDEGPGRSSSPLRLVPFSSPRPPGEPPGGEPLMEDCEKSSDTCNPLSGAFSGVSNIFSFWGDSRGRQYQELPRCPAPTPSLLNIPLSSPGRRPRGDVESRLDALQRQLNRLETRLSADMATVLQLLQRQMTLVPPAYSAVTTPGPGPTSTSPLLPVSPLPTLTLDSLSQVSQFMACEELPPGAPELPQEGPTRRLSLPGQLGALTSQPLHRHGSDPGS
Chain of Bile acid receptor (Homo sapiens) (Q96RI1 whole entry, looked up): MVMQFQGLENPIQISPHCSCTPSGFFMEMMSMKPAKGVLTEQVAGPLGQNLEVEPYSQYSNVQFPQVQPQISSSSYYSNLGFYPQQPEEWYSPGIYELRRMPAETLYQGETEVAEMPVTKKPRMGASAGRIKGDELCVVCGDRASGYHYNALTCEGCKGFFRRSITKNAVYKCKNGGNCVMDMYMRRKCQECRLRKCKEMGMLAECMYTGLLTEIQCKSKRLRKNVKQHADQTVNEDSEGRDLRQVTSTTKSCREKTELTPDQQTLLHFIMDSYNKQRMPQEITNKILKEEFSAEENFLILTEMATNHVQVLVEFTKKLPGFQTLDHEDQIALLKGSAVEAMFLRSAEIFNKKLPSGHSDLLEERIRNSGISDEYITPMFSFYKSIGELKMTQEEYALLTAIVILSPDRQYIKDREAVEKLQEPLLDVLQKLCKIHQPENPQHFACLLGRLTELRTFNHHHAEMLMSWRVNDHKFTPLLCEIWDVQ

Take `CCC(Cl)CC(Cl)C(Cl)C(Cl)C(Cl)C(C)Cl` (stereo unspecified): the Potency in assay [1] and in assay [2] was > 92 µM (inactive) throughout. The Potency result in assay [3], in [5], in [6], in assay [7], in [8] and in assay [9] was “inactive” in each case. Besides, the call in assay [4] was inactive. Moreover, the activation in assay [10] is 4.73% (inactive). For the same compound, the max response in assay [11] was -12%. Further, in [12], the activity change % (negative = inhibition) is -1.45% (inactive).

For `Cc1c(N)cccc1Cl`, the Potency in [1] and in [2] was > 92 µM (inactive) each time. The Potency entry in assay [13], in assay [3], in assay [5], in assay [6], in assay [7] and in assay [14] was “inactive” each time. Moreover, the Potency entry in assay [15] and in [16] was “inactive” in each case. In addition, in [11], the max response was -10%.

On to `Cc1ccc(N)cc1[N+](=O)[O-]`, for which the Potency in assay [1] was > 92 µM (inactive). The Potency entry in assay [17], in assay [13], in [3], in [6], in assay [8] and in [15] was “inactive” each time. Further, in [18], the Potency entry was “inactive”. Also, the result in [4] was inactive. Moreover, in assay [11], the max response turned out to be 35.9%.

With `c1c[nH]cn1`, the Potency in [1] and in [2] was > 92 µM (inactive) throughout. The Potency entry in [19], in assay [7], in [8], in [20], in assay [9] and in assay [15] was “inactive” each time. Moreover, the Potency result in assay [16] is “inactive”. In assay [11], the max response worked out at 30.3%. In addition, the activity change % (negative = inhibition) in [12] is -11.5% (inactive).

As for `C/C(Cl)=C/CCl`, the Potency in assay [1] and in [2] was > 92 µM (inactive) in each case. In addition, the Potency entry in [13], in assay [5], in [6], in assay [7], in assay [8] and in assay [9] was “inactive” in each case. Besides, the Potency result in assay [14], in [18] and in assay [16] was “inactive” each time. Also, the call in assay [4] was inactive. Further, in assay [11], the max response was found to be 5.39%. Besides, the activity change % (negative = inhibition) in assay [12] is 0.318% (inactive).

In the case of `OCC(CBr)(CBr)CBr`, the Potency in [1] and in [2] was > 92 µM (inactive) each time. The Potency result in assay [17], in assay [19], in assay [6], in assay [8], in assay [20] and in [9] was “inactive” each time. Further, in [18], the Potency result is “inactive”. In assay [11], the max response was 9.08%. In assay [12], the activity change % (negative = inhibition) is -0.909% (inactive).

For the compound `CC(C)COC(=O)COc1cc(Cl)c(Cl)cc1Cl`, the Potency in [1] is > 92 µM (inactive). Further, the Potency entry in [13], in [3], in assay [6], in [7], in assay [8] and in assay [20] was “inactive” each time. In addition, the Potency entry in [18] was “inactive”. Further, the outcome in assay [4] was inactive. Also, the max response in [11] stood at 16.7%.

On to `CCCCNCC`, for which, in assay [1], the Potency is > 92 µM (inactive). The Potency entry in [13], in assay [19], in assay [5], in assay [6], in assay [7] and in [20] was “inactive” in each case. Further, the Potency result in assay [9] and in assay [15] was “inactive” throughout. The outcome in assay [4] was inactive. In addition, the activation in [10] is -12.1% (inactive). The max response in assay [11] was -21.4%.

With `CC(=O)c1ccc(Cl)c(Cl)c1Cl`, the Potency in [1] was > 92 µM (inactive). In addition, the Potency entry in assay [3], in assay [19], in [6], in [8], in assay [20] and in assay [15] was “inactive” in each case. Moreover, in assay [16], the Potency result was “inactive”. In addition, the compound was called inactive in assay [4]. Further, in assay [10], the activation is 1.81% (inactive).
